# Hits are enriched below; roughly 3.6% of the tested compounds scored in any of these assays.
# AmpC no deterg = blocks E. coli AmpC beta-lactamase in detergent-free assay; P00811; AmpC nitrocefin hydrolysis, absorbance 480 nm, 0.0001% Triton; Potency, µM (top dose mostly 57.1 µM), hits mostly inhibitors; 330,000 tested, 0.52% active; further: nearly all actives have a fitted effect of over 20% in size
# Target sequence (P00811 whole entry, looked up): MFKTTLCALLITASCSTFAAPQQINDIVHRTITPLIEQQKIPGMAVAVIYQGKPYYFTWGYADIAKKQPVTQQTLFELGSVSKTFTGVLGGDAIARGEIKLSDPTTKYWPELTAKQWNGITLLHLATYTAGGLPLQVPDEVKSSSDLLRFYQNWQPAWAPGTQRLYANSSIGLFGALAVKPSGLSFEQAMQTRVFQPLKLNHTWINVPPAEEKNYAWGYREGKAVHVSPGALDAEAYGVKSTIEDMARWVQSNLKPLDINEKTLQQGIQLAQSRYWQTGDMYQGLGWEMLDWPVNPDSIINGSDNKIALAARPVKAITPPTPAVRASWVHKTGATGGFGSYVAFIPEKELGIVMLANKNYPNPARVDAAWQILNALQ
#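 AmpC (5.3 nM in the dispensed reagent) in 20 mM phosphate pH 7.0 with 0.01% (detergent screen) or 0.0001% Triton X-100 was preincubated with compounds for 15 min at room temperature. Nitrocefin was then added from an 800 uM solution, and hydrolysis was followed at 480 nm.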
# Sm TGR block = S. mansoni TGR enzyme inhibition; Q962Y6; purified TGR, DTNB reduction, TNB absorbance 405 nm; Potency, µM (doses to about 114 µM), actives largely listed as inhibitors; 360,000 tested, 3% active; AID 485364; further: nearly all actives have a fitted effect of over 60% in size
#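 Kinetic colorimetric format: TGR-catalysed, NADPH-driven DTNB reduction monitored via TNB absorbance. Enzyme dispensed at 20 nM; compound exposure 15 min at room temperature before reaction start.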
# AmpC inh detg = blocks E. coli AmpC beta-lactamase in detergent assay. P00811. AmpC hydrolysis of nitrocefin, absorbance 480 nm, 0.01% Triton. Potency, µM (top dose mostly 114 µM), actives largely listed as inhibitors. 370,000 tested, 0.041% active; further: nearly all actives have a fitted effect of over 25% in size
#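 20 mM phosphate pH 7.0 + 0.01% (detergent screen) or 0.0001% Triton X-100; 5.3 nM AmpC reagent; cpd preinc 15 min RT; nitrocefin (800 uM stock) to start; A480 q20 s × 4 min; Activity was normalised to no-enzyme and no-compound control wells.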
# Giardia FBPA inh = blocks Giardia fructose-bisphosphate aldolase activity; A8B2U2; purified Giardia FBPA; Potency, µM (top dose mostly 59.6 µM), usual class: inhibitors; 290,000 tested, 0.71% active; AID 2451; further: nearly all actives have a fitted effect of over 55% in size
#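 40 nM FBPA preincubated 10 min at RT with compound (up to 57.5 uM final), then substrate plus GAPDH/TPI/NAD/arsenate coupling and diaphorase/resazurin added. Fluorescence read after 20 min at RT, 525/598 nm.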
# Numbers stand for hits; n = inactive; u = inconclusive; x = no result shown; ! = a repeat was not active; [ ] = dose if it differs, or a comment. The call rests on the fitted dose curve; in most records, active means well fitted curve in the direction sought with a large enough effect; inconclusive means small, poorly fitted or top-dose-only effect, or another doubt; inactive means no such curve, though single readings can be large; an effect the other way counts as inactive or inconclusive.
SMILES,AmpC no deterg,Sm TGR block,AmpC inh detg,Giardia FBPA inh
COc1ccccc1NS(=O)(=O)c1cccc(NC(=O)Nc2ccccc2)c1,n,n,n,n
Cc1cccc(NC(=O)c2cc(-c3ccco3)nc3ccccc23)n1,n,20µM,u,n
O=C1CC(Nc2ccc(N3CCOCC3)cc2)C(=O)N1Cc1ccccc1 (configuration not stated),n,20µM,u,n
COc1ccc(NC(=O)C2=CN3CCS(=O)(=O)N=C3C=C2)c(OC)c1,n,n,n,x
COc1ccc(/C=N/Nc2ncccc2[N+](=O)[O-])c(OC)c1,n,n,n,n
C/C(=N\NC(=S)NC(C)C)c1ccco1,n,3.98µM,n,n
COc1ccc(NC(=O)Cn2nc(Cc3cccnc3)c3ccccc3c2=O)cc1OC,2.82µM,n,u,n
Cc1ccc(C2NC(=O)NC3=C2CCc2ccccc23)cc1 (configuration not stated),n,40µM,u,n
C[C@H]1c2cccc(O)c2C(O)=C2C(=O)[C@]3(O)C(O)=C(C(N)=O)C(=O)[C@@H](N(C)C)[C@@H]3[C@@H](O)[C@@H]21,n,n,n,u
N#CC(C#N)=Cc1ccccc1OCc1ccccc1,n,3.2µM,n,n
COc1ccccc1N1C(=O)CC(Nc2ccc(N3CCOCC3)cc2)C1=O (configuration not stated),n,20µM,n,u
CC1(CCl)N([O-])C2=C(CCCC2)[N+]1=O (configuration not stated),n,40µM,n,u
CCOC(=O)C(NC(=O)c1ccccc1Cl)(Nc1sc2c(c1C(N)=O)CCC2)C(F)(F)F (configuration not stated),n,40µM,u,n
COC(=O)C1=C(C)NC(C)=C(C(=O)OC)C1c1cc2cc(C)ccc2[nH]c1=O,n,u,n,n
COc1cc(NC(=S)NC(=O)c2cccs2)ccc1NC(=O)C(C)C,n,18µM,n,u
COc1ccc(/C=C(\C#N)c2nc3ccccc3c(=O)[nH]2)cc1OC,x,n,n,x
CCCCC(c1nnnn1CS(=O)(=O)c1ccc(C)cc1)N1CCN(C)CC1 (configuration not stated),n,10µM,n,n
O=C(c1nc2ccc(Cl)cn2c1CN1CCCC1)N1CCc2ccccc2C1,n,40µM,n,n
O=C(c1cc2ccccc2o1)N(Cc1ccco1)Cc1cccs1,n,32µM,u,x
Nc1ccc(C(=O)O)c(O)c1,n,3.5µM!,n,n
O=C(Nc1ncccn1)c1cc([N+](=O)[O-])cc([N+](=O)[O-])c1,n,n,n,n
CCCC1([C@H](O)C/C=C/[C@H]2[C@H](O)CC(=O)[C@@H]2CCCCCCC(=O)OC)CCC1,x,x,x,n
Cc1ccc(S(=O)(=O)/C(C#N)=C/c2ccccc2OCc2ccccc2)cc1,n,n,n,n
CCC(C(=O)Nc1cc(Cl)c(OC)cc1OC)c1ccccc1 (configuration not stated),n,n,n,n
CCOc1ccc(C(c2c(O)cc(C)n(Cc3ccco3)c2=O)N2CCCCC2)cc1 (configuration not stated),x,7.08µM,n,x
SMILES,AmpC no deterg,Sm TGR block,AmpC inh detg,Giardia FBPA inh
C=CCOc1ccc(/C(O)=C2\C(=O)C(=O)N(CCN(C)C)C2c2cccs2)cc1 (configuration not stated),n,u,n,n
N#Cc1c(NCCCO)nc(-c2ccco2)c2c1CCCC2,n,6.3µM,n,n
Cn1c(SCC(=O)Nc2cccc(F)c2)nc2c(c1=O)SCC2,n,n,n,x
NC(C(=O)O)C(c1ccccc1)C(F)F (configuration not stated),n,56.2µM,n,u
O=C(Nc1ccc(C(=O)N2CCCCC2)cc1)Nc1cccc(Cl)c1,n,n,n,x
C=CCOc1c(/C=N\NC(N)=O)cccc1OC,n,n,n,n
O=C(NC1CCCCCC1)C1c2ccccc2C(=O)N1Cc1ccco1 (configuration not stated),n,50.1µM,n,n
O=C1NC(=S)N(c2ccc(F)cc2)C(=O)/C1=C/c1ccccc1O,n,u,n,n
O=c1[nH]c2ccccc2c(O)c1-c1ccccc1[N+](=O)[O-],n,n,n,n
COC(=O)c1ccc(OC(=O)CS(=O)c2ccccc2[N+](=O)[O-])cc1 (configuration not stated),n,22µM,n,n
COc1nc2ccccc2nc1N1CCN(C)CC1,n,n,n,n
Cc1ccccc1CS(=O)(=O)c1ncc(Cl)c(C(=O)Nc2nnc(C(C)C)s2)n1,x,20µM,n,x
COc1cc2c(cc1OC)[C@@H]1O[C@](CCCCN3C(=O)c4ccccc4C3=O)(C2)Oc2cc(C)n(-c3ccccc3)c(=O)c21,n[11.4 µM],n[22.9 µM],n[22.9 µM],n[12.9 µM]
O=[N+]([O-])c1cccc(-c2ccc(/C=N/NC(=S)NCc3ccco3)o2)c1,8.9µM,n,n,n
